In the supplement of paper PMC4466140:

Columns and labels:
Assay in all cases: SPOT peptide array binding signal intensity (averaged, normalized) (arbitrary units (background-subtracted, floor 0; scale differs between SH3 domains)); higher = stronger binding of the SH3 domain to the peptide
[1] = target: AgAbp1
How it was run: (§1)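 Cellulose membranes carried synthetic 15-mer peptides with cysteines swapped for serines. These were incubated overnight at 4°C with 10 μg/ml of GST-fused SH3 domains from four yeast species in TBS-based blocking buffer. Binding signal, detected with anti-GST antibody and quantified in Genespotter, is the normalized, background-subtracted spot intensity averaged over replicates, in arbitrary units specific to each domain.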

[2] = target: AgBbc1
How it was run: as §1

[3] = target: AgBem1-D1
How it was run: as §1

[4] = target: AgBzz1-D1
How it was run: as §1

[5] = target: AgBzz1-D2
How it was run: as §1

[6] = target: AgCyk3
How it was run: as §1

[7] = target: AgFus1
How it was run: as §1

[8] = target: AgHof1
How it was run: as §1

[9] = target: AgHse1
How it was run: as §1

[10] = target: AgLsb1
How it was run: as §1

[11] = target: AgLsb4
How it was run: as §1

[12] = target: AgMyo5
How it was run: as §1

[13] = target: AgNbp2
How it was run: as §1

[14] = target: AgRvs167
How it was run: as §1

[15] = target: AgSho1
How it was run: as §1

[16] = target: AgSla1-D1-D2
How it was run: as §1

[17] = target: AgSla1-D3
How it was run: as §1

[18] = target: CaAbp1-D1
How it was run: as §1

[19] = target: CaAbp1-D2
How it was run: as §1

[20] = target: CaBbc1
How it was run: as §1

[21] = target: CaBem1-D1
How it was run: as §1

[22] = target: CaBzz1-D1
How it was run: as §1

[23] = target: CaBzz1-D2
How it was run: as §1

[24] = target: CaCyk3
How it was run: as §1

[25] = target: CaFus1
How it was run: as §1

[26] = target: CaHof1
How it was run: as §1

[27] = target: CaHse1
How it was run: as §1

[28] = target: CaLsb1
How it was run: as §1

[29] = target: CaLsb4
How it was run: as §1

[30] = target: CaMyo5
How it was run: as §1

[31] = target: CaNbp2
How it was run: as §1

[32] = target: CaRvs167
How it was run: as §1

[33] = target: CaRvs167-3
How it was run: as §1

[34] = target: CaSho1
How it was run: as §1

[35] = target: CaSla1-D1-D2
How it was run: as §1

[36] = target: CaSla1-D3
How it was run: as §1

[37] = target: ScAbp1
How it was run: as §1

[38] = target: ScBbc1
How it was run: as §1

[39] = target: ScBem1-D1
How it was run: as §1

[40] = target: ScBzz1-D1
How it was run: as §1

[41] = target: ScBzz1-D2
How it was run: as §1

[42] = target: ScCyk3
How it was run: as §1

[43] = target: ScFus1
How it was run: as §1

[44] = target: ScHof1
How it was run: as §1

[45] = target: ScHse1
How it was run: as §1

[46] = target: ScLsb1
How it was run: as §1

[47] = target: ScLsb2
How it was run: as §1

[48] = target: ScLsb3
How it was run: as §1

[49] = target: ScLsb4
How it was run: as §1

[50] = target: ScMyo3
How it was run: as §1

[51] = target: ScMyo5
How it was run: as §1

[52] = target: ScNbp2
How it was run: as §1

[53] = target: ScPex13
How it was run: as §1

[54] = target: ScRvs167
How it was run: as §1

[55] = target: ScSho1
How it was run: as §1

[56] = target: ScSla1-D1-D2
How it was run: as §1

[57] = target: ScSla1-D3
How it was run: as §1

[58] = target: SpAbp1-D1
How it was run: as §1

[59] = target: SpBbc1
How it was run: as §1

[60] = target: SpBzz1-D1
How it was run: as §1

[61] = target: SpBzz1-D2
How it was run: as §1

[62] = target: SpCyk3
How it was run: as §1

[63] = target: SpHof1
How it was run: as §1

[64] = target: SpHof1-2
How it was run: as §1

[65] = target: SpHof1-3
How it was run: as §1

[66] = target: SpHse1
How it was run: as §1

[67] = target: SpLsb1
How it was run: as §1

[68] = target: SpLsb4
How it was run: as §1

[69] = target: SpMyo1
How it was run: as §1

[70] = target: SpNbp2
How it was run: as §1

[71] = target: SpPex13
How it was run: as §1

[72] = target: SpRvs167
How it was run: as §1

[73] = target: SpSla1-D1-D2
How it was run: as §1

[74] = target: SpSla1-D3
How it was run: as §1

## RKNRAPPQRPRFNRD
[1]
  SPOT peptide array binding signal intensity: 958
[2]
  SPOT peptide array binding signal intensity: 476
[3]
  SPOT peptide array binding signal intensity: 438
[4]
  SPOT peptide array binding signal intensity: 256
[5]
  SPOT peptide array binding signal intensity: 154
[6]
  SPOT peptide array binding signal intensity: 16
[7]
  SPOT peptide array binding signal intensity: 501
[8]
  SPOT peptide array binding signal intensity: 142
[9]
  SPOT peptide array binding signal intensity: 631
[10]
  SPOT peptide array binding signal intensity: 230
[11]
  SPOT peptide array binding signal intensity: 131
[12]
  SPOT peptide array binding signal intensity: 6.5
[13]
  SPOT peptide array binding signal intensity: 3290
[14]
  SPOT peptide array binding signal intensity: 7
[15]
  SPOT peptide array binding signal intensity: 37
[16]
  SPOT peptide array binding signal intensity: 474
[17]
  SPOT peptide array binding signal intensity: 52
[18]
  SPOT peptide array binding signal intensity: 924
[19]
  SPOT peptide array binding signal intensity: 998
[20]
  SPOT peptide array binding signal intensity: 1240
[21]
  SPOT peptide array binding signal intensity: 65.5
[22]
  SPOT peptide array binding signal intensity: 1760
[23]
  SPOT peptide array binding signal intensity: 1020
[24]
  SPOT peptide array binding signal intensity: 342
[25]
  SPOT peptide array binding signal intensity: 758
[26]
  SPOT peptide array binding signal intensity: 0.75
[27]
  SPOT peptide array binding signal intensity: 149
[28]
  SPOT peptide array binding signal intensity: 5.5
[29]
  SPOT peptide array binding signal intensity: 698
[30]
  SPOT peptide array binding signal intensity: 10.2
[31]
  SPOT peptide array binding signal intensity: 1750
[32]
  SPOT peptide array binding signal intensity: 31.5
[33]
  SPOT peptide array binding signal intensity: 53
[34]
  SPOT peptide array binding signal intensity: 423
[35]
  SPOT peptide array binding signal intensity: 1480
[36]
  SPOT peptide array binding signal intensity: 15
[37]
  SPOT peptide array binding signal intensity: 153
[38]
  SPOT peptide array binding signal intensity: 338
[39]
  SPOT peptide array binding signal intensity: 26
[40]
  SPOT peptide array binding signal intensity: 162
[41]
  SPOT peptide array binding signal intensity: 16.5
[42]
  SPOT peptide array binding signal intensity: 138
[43]
  SPOT peptide array binding signal intensity: 293
[44]
  SPOT peptide array binding signal intensity: 1.5
[45]
  SPOT peptide array binding signal intensity: 1230
[46]
  SPOT peptide array binding signal intensity: 248
[47]
  SPOT peptide array binding signal intensity: 119
[48]
  SPOT peptide array binding signal intensity: 1430
[49]
  SPOT peptide array binding signal intensity: 53
[50]
  SPOT peptide array binding signal intensity: 22
[51]
  SPOT peptide array binding signal intensity: 14.5
[52]
  SPOT peptide array binding signal intensity: 4260
[53]
  SPOT peptide array binding signal intensity: 88.8
[54]
  SPOT peptide array binding signal intensity: 238
[55]
  SPOT peptide array binding signal intensity: 845
[56]
  SPOT peptide array binding signal intensity: 1900
[57]
  SPOT peptide array binding signal intensity: 49
[58]
  SPOT peptide array binding signal intensity: 917
[59]
  SPOT peptide array binding signal intensity: 54
[60]
  SPOT peptide array binding signal intensity: 853
[61]
  SPOT peptide array binding signal intensity: 9.75
[62]
  SPOT peptide array binding signal intensity: 10
[63]
  SPOT peptide array binding signal intensity: 285
[64]
  SPOT peptide array binding signal intensity: 16.2
[65]
  SPOT peptide array binding signal intensity: 360
[66]
  SPOT peptide array binding signal intensity: 367
[67]
  SPOT peptide array binding signal intensity: 154
[68]
  SPOT peptide array binding signal intensity: 793
[69]
  SPOT peptide array binding signal intensity: 15.5
[70]
  SPOT peptide array binding signal intensity: 726
[71]
  SPOT peptide array binding signal intensity: 30
[72]
  SPOT peptide array binding signal intensity: 98.7
[73]
  SPOT peptide array binding signal intensity: 61
[74]
  SPOT peptide array binding signal intensity: 7.5
